Hit rate of the full screen: of about 48,000 compounds, about 13,000 (27%) showed an effect of 50% or more. The list shows a part of the results.
system: Wolbachia pipientis; test: Anti-Wolbachia Cell-Based Screen; type: functional; design: scale not given: in the data most compounds retested in dose-response had high values; conditions: 5 µM

SMILES	Percent Effect [%]
O=C(CCc1cc2n(n1)CCCN(Cc1ccccc1F)C2)NC1CC1	0.7471
CCCN1CCCC1c1ccc(C(=O)N2CCOCC2)s1 (stereo unspecified)	-8.147
CCc1nnc2n1CCN(Cc1csc(-c3cnn(C)c3)n1)C2	-17.9
CN(C)C(=O)CCC(=O)N1CCC2(CC1)COC2	-20.99
Cc1ccccc1-n1cc(-c2ccnc(N3CCCC(O)C3)n2)cn1 (stereo unspecified)	107.7
Cc1nc(N2CCCC2)nc2c1CCN(C(=O)N1CCCC1)CC2	98.24
Cc1ccc2cc(C(=O)N3CCCN(C)CC3)ccc2n1	16.24
Cc1cccc(CN2CCC3(CCC(CC(=O)N(C)C)CC3)CC2)n1.O=C(O)C(F)(F)F	-48.49
O=C(c1ccc2nccn2c1)N1CCCC1c1noc(C2CC2)n1 (stereo unspecified)	1.976
Cc1cc(CC(=O)NCc2ccnc(OCC(F)(F)F)c2)no1	-12.47
CNC(=O)[C@H]1C[C@H]2OCC[C@H]2N(Cc2ccc(C)o2)C1.O=C(O)C(F)(F)F	-19.44
CCOc1ccc(OCC)c(NCc2cc(C)on2)c1	-0.4612
CNC(=O)[C@H]1C[C@@H]2CN(S(=O)(=O)c3ccc(C)c(F)c3)C[C@@H]2N1C.O=C(O)C(F)(F)F	-6.907
CC1CCc2n[nH]c(C(=O)NCCc3ccco3)c2C1 (stereo unspecified)	14.64
Cn1cnc2c1CCN(CC(O)c1ccc3c(c1)OCCO3)C2 (stereo unspecified)	2.698
COC(C)C(=O)N(CC(N)=O)Cc1cccc(Oc2ccccc2)c1 (stereo unspecified)	2.959
Cc1nc(CN(C)S(=O)(=O)c2ccc(F)cc2Br)no1	-1.638
CN(Cc1cnn(C)c1)C(=O)c1ccnc(OC2CCC2)c1	-14.79
COCCC(=O)NCc1ccc(-c2ccccc2C(=O)O)nc1	88.43

SMILES	Percent Effect [%]
Cc1ccc(CN2Cc3nnn(C)c3C(COCC(=O)N(C)C)C2)s1.O=C(O)C(F)(F)F (stereo unspecified)	83.68
O=C(Nc1cnc2n1CCCC2)c1cccc(OCC(F)(F)F)c1	-7.584
CCOCC(=O)N1Cc2[nH]nc(COCC3CC3)c2C1.O=C(O)C(F)(F)F	-0.4061
Cc1nn(C)cc1CN1CCC(C2Nc3ccccc3S(=O)(=O)N2)CC1 (stereo unspecified)	-11.33
Cn1ccnc1CN1CCN2C[C@H](Oc3cccc(F)c3)C[C@H]2C1.O=C(O)C(F)(F)F.O=C(O)C(F)(F)F	5.075
COc1ccnc(CN2CCC(O)(c3ccc(C)cn3)CC2)c1OC	-7.822
Cc1nn(C)c(C)c1CCC(=O)OCC(=O)N1CCc2sccc2C1	-1.071
CCC(CC)Cn1ncc(N2CCOCC2)cc1=O	7.831
CNc1cc2c(nn1)CCN(C(=O)c1ccc(-n3cccn3)nc1)C2	108.2
CCOC(=O)c1nc(COc2c(C)occc2=O)no1	107.7
COc1coc(CN2CCCC(CCc3ccccc3F)C2)cc1=O (stereo unspecified)	19.37
CN(C)C(=O)c1ccccc1NCCCOc1cccc(C#N)c1	-15.07
Cc1ccc(CN2CCC3(CC2)NC(=O)CC3c2ccccc2)s1.O=C(O)C(F)(F)F (stereo unspecified)	95.7
Cc1noc(CN(C)Cc2ccc3c(c2)OCO3)n1	95.73
CC(C)(C)c1ncc(C(=O)NCCS(N)(=O)=O)s1	-2.112
CC1c2ncc(Cn3cncn3)n2CCN1C1CCOCC1.O=C(O)C(F)(F)F (stereo unspecified)	-16.95
CC(=O)N(Cc1ncc(C(C)C)o1)C1CCN(Cc2ncc[nH]2)C1 (stereo unspecified)	11.04
Cc1nc(CNC(C)c2ccc(S(=O)(=O)N(C)C)cc2)no1 (stereo unspecified)	-3.104
COc1ccc(NC(=O)CNc2cccc3c2CCCC3)c(OC)c1	-2.331

SMILES	Percent Effect [%]
CC(C)n1cnnc1CN(C)Cc1cnc(-c2ccccn2)nc1	11.81
CN1C(Cn2cccn2)C[C@@H]2CN(Cc3cnn(C)c3)CC[C@@H]21 (stereo partly specified)	88.14
CN(Cc1ccccc1)C(=O)c1nc(S(C)(=O)=O)n2ccccc12	-0.6664
CC1CN(CC(=O)Nc2cccnc2)CCN1c1nccs1 (stereo unspecified)	0.898
CCS(=O)(=O)Nc1cnn(Cc2cccc(Cl)c2)c1	132.7
CCN(Cc1cnn(C)c1)S(=O)(=O)c1ccc(NC(=O)C(C)(C)C)cc1	-17.75
CCC1=N[C@@]2(CC[C@@H]3CN(S(=O)(=O)CC(C)C)C[C@@H]32)C(=O)N1CC1CC1	6.599
Cc1nc(CNC(=O)NC2CCN(c3cccc(Cl)c3)C2)no1 (stereo unspecified)	1.056
Cc1ccc2c(c1)SCC(=O)N2CC(=O)N1CCCC1c1cc(C)on1 (stereo unspecified)	-2.59
Cc1nc(C2CCCC2)sc1C(N)=O	-5.82
Cn1ncnc1NS(=O)(=O)c1ccc(F)cc1	-13.8
CCN(Cc1cnn(CC)c1)C(=O)Cn1c(=O)ccc2ccccc21	8.668
c1ccc2c(c1)COC1(CCCCC1)N2	87.69
Cc1nc2c(c(N(C)C)n1)CCN(C(=O)CN1CCC(O)CC1)C2	-29.43
Cc1cc2n(n1)CC(CNCc1cnn(-c3ccccc3)c1)CN2 (stereo unspecified)	-14.73
CN(C)Cc1cc(CC2(NCc3ccccc3Cl)COC2)no1	-4.538
c1csc(CNCC2COCc3c(-c4ccsc4)nnn3C2)n1 (stereo unspecified)	-12.98
O=C(NCCn1cnnc1C1CC1)c1c(O)cc(F)cc1F	120
